# Source: PubChem
# FBPA coupling cs – qHTS Assay for Inhibitors of Fructose-1,6-bisphosphate Aldolase from Giardia Lamblia: Coupling assay counterscreen; AID 2472, 2010; coupling enzyme system counterscreen, AmpLite Red fluorescence; activity change, negative = inhibition, % at 58.2 µM, hits read low; 290,000 tested, 0.67% active; in the data active means activity change below about -30%
#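 Fluorescence at 525 nm excitation and 598 nm emission measured inhibition of the coupled detection system without aldolase. Compounds (at 57.5 uM final) were preincubated 10 min at room temperature with coupling enzyme reagent before a 20 min substrate/AmpLite Red step.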
# Sfp PPTase inh – qHTS Assay for Inhibitors of Bacillus subtilis Sfp phosphopantetheinyl transferase (PPTase); 4'-phosphopantetheinyl transferase ffp (Bacillus subtilis), Q9F4F7; Biochemical Sfp PPTase activity, qHTS; Potency, µM, inactives show largest response in the series, negative = inhibition, hits mostly inhibitors; 310,000 tested, 3.5% active;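 further: the enzyme is Sfp with the accession as filed and its product quenches rhodamine fluorescence; potency means the concentration at half of the fitted maximal effect; 0% = enzyme reaction without inhibitor and -100% = no enzyme wells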
#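 Reaction rates are the 30-min fluorescence difference (ex 525, em 598 nm) in wells containing 15 nM Sfp, 5 uM rhodamine-CoA and 12.5 uM BHQ-2-YbbR at pH 7.6 with 10 mM MgCl2.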
# Tau fluor counter – Counterscreen qHTS for Inhibitors of Tau Fibril Formation, Fluorescence Polarization | AID 1463, 2008 | tau K18 P301L Alexa594 fluorescence, heparin fibrillization | 280,000 tested, 0.93% active | Potency, µM (highest dose often 57.7 µM), inactives show top-dose activity change, negative = decrease; further: potency means the concentration at half of the fitted maximal effect; nearly all actives have a fitted effect of over 55% in size
#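 Human tau K18 P301L (15 uM unlabeled, 0.24 uM Alexa 594-labeled) in 100 mM sodium acetate pH 7 with 20 uM heparin, 6 hr at 37 C. ThT 30 uM added, 1 hr ambient; Alexa 594 FP and total fluorescence read at 555/632 nm.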
# Tau ThT inhib – qHTS for Inhibitors of Tau Fibril Formation, Thioflavin T Binding; recombinant tau K18 P301L (four-repeat tau fragment), heparin-induced fibrillization, ThT fluorescence; Microtubule-associated protein tau (Homo sapiens), P10636; 270,000 tested, 2.1% active; Potency, µM (top dose mostly 57.4 µM), for the others: at the highest dose activity, negative = inhibition, most hits filed as inhibitors; further: potency means the concentration at half of the fitted maximal effect; nearly all actives have a fitted effect of over 55% in size
# Target sequence (P10636 561-689 P618L limits assumed): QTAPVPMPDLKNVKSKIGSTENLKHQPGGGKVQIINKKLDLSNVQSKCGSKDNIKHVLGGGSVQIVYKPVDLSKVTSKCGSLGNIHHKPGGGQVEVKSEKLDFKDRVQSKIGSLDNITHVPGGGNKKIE
#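 In this qHTS, human K18 P301L tau is incubated with compound and heparin for 6 hr at 37 C, and Thioflavin T fluorescence then reports fibril load.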
# Tau fibril FP – qHTS for Inhibitors of Tau Fibril Formation, Fluorescence Polarization | Potency, µM (doses to about 57.7 µM), for inactives: top-dose activity, negative = inhibition, hits mostly inhibitors | K18 P301L tau heparin fibrillization, Alexa594 FP, 6 h | Microtubule-associated protein tau (Homo sapiens), P10636 | 280,000 tested, 0.39% active; further: potency means the concentration at half of the fitted maximal effect; nearly all actives have a fitted effect of over 55% in size
#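 Compound effects on tau fibrillization are measured by Alexa 594 fluorescence polarization (ex 555, em 632 nm). K18 P301L tau is used at 15 uM with 0.24 uM labeled tracer, and 20 uM heparin induces aggregation over 6 hr at 37 C.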
# Starred values were filed as active, the others as inactive; ? = inconclusive; / = not tested or not shown; [ ] = remark or other dose. Sampled rows, rich in hits. Any-hit rate of the full collection: about 5.2%. Unless noted, the call rests on the fitted dose curve; in most records, active means well fitted curve in the direction sought with a large enough effect; inconclusive means small, poorly fitted or top-dose-only effect, or another doubt; inactive means no such curve, though single readings can be large; an effect the other way counts as inactive or inconclusive. Unless noted, on the % scale 0 is the no-effect control and ±100 the full control effect.
SMILES,FBPA coupling cs,Sfp PPTase inh,Tau fluor counter,Tau ThT inhib,Tau fibril FP
Cc1ccc(-n2c3c(c(=O)[nH]c2=O)C(NS(=O)(=O)c2ccc(C)cc2)(C(F)(F)F)C(=O)N3)cc1 (stereo not drawn),-1,15%,-12%,-11%,7%
Cc1ccc(S(=O)(=O)c2[nH]c(-c3ccccc3)nc2SC(C)C(=O)O)cc1 (stereo not drawn),/,/,-5%,-1%,0%
COc1ccc(-c2nc3oc4cc(OC)ccc4c(=O)c3c(=O)n2Cc2ccco2)cc1,-1,25µM*,-3%,?,-4%
O=C(Oc1cccccc1=O)c1ccccc1,2,25µM*,-8%,?,4%
O=C(COc1ccccc1[N+](=O)[O-])Nc1ccccc1N1CCCC1,-8,20µM*,-21%,-8%,15%
Cn1cc(C2=C(c3cn(CCCSC(=N)N)c4ccccc34)C(=O)NC2=O)c2ccccc21,-11,50µM*,13µM*[quencher],3.2µM*,?
Cc1cccc(C(=O)Nc2cccc(C(=O)N3CCOCC3)c2)c1,-3,18%,-1%,0%,0%
Cc1cccc(/C=N/NC(=O)c2ccc(Br)cc2)c1,-1,-4%,-10%,-17%,-1%
O=C1N/C(=C/c2ccco2)C(=O)N1Cc1ccccc1F,0,50µM*,-20%,?,-14%
O=C(O)CCCN1C(=O)/C(=C\c2ccc(-c3nc4ccccc4s3)o2)SC1=S,-2,50µM*,?,2.5µM*,?
CC(C)=CCC1C(=O)N(c2ccccc2)N(c2ccccc2)C1=O,/,-7%,/,/,/
COCCNC(=O)c1c(N)n(-c2cccc(C)c2)c2nc3ccccc3nc12,-38*,-20%,-25%,?,?
Cc1ccc2c(c1)Sc1c(ccc3ccccc13)N2,-20,-13%,14µM*[quencher],3.2µM*,0%
CCC(=O)Nc1nc(=S)ss1,4,10µM*,-20%,?,?
CC1=NN(c2ccccc2)C(=O)/C1=C/c1ccc[nH]1,-2,7%,-20%,13µM*,-2%
CCCOc1ccc(CNC(=O)CN2C(=O)c3cccnc3Oc3ccc(C)cc32)cc1,/,/,-7%,7%,3%
Cc1ccc(NCC(=O)c2ccccc2)cc1Cl,-1,9%,-16%,?,-9%
Cc1cccc(Sc2ccc([N+](=O)[O-])cc2[N+](=O)[O-])n1,-20,7%,?,?,-5%
CCN1CC2=C(OC(N)=C(C#N)C2c2cccs2)/C(=C/c2cccs2)C1 (stereo not drawn),-5,-8%,-25%,16µM*,-6%
CC(=O)N1CCN(c2ccc([N+](=O)[O-])c(NCC3CCCO3)c2)CC1 (stereo not drawn),1,-2%,0%,14µM*,-1%
O=C(N/N=C/C(Cl)=C/c1ccc([N+](=O)[O-])cc1)C(=O)Nc1ccc(C(=O)O)cc1,1,?,-28%,3.5µM*,0%
Fc1ccccc1Nc1nc2c(s1)CCc1ccccc1-2,-69*,3.2µM*,-9%,-8%,2%
Cc1cc(/C=N/Nc2ncnc(N)c2[N+](=O)[O-])c(C)n1-c1ccccc1,2,?,-12%,?,5%
CCn1ccc(C(=O)NC2C(=O)N3C(C(=O)O)=C(C)CSC23)n1 (stereo not drawn),2,32µM*,4%,0%,-4%
Cc1ccc(N2CC(NC(=O)C3CC3)CC2=O)cc1C (stereo not drawn),/,/,3%,-5%,1%
SMILES,FBPA coupling cs,Sfp PPTase inh,Tau fluor counter,Tau ThT inhib,Tau fibril FP
N#CC1=C(N)SC(N)=C(C#N)C1CCc1ccccc1,1,?,-20%,?,-7%
Cc1ccc(Nc2nnc(-c3ccc4c(c3)OCO4)o2)c(C)c1,-2,50µM*,-10%,?,2%
COC(=O)c1cc(Cl)c(NC(=O)C(C)C)cc1OC,1,15%,-1%,1%,-5%
COCc1cc(S(=O)c2ccc(Cl)cc2)nc(C)n1 (stereo not drawn),0,79µM*,-11%,?,?
Cc1ccc(CSc2cn(CC(=O)N3CCCCC3)c3ccccc23)cc1,/,/,-21%,?,-1%
O=C(CSc1nc(Cc2ccccc2)nc2ccccc12)c1ccc2c(c1)OCCO2,-4,-14%,?,-16%,-16%
Cc1ccc(-c2csc(N/N=C/c3ccco3)n2)cc1,-3,89µM*,?,14µM*,2%
O=C(O)c1cc(N/N=C/C=C/c2ccccc2[N+](=O)[O-])ccc1Cl,5,-26%,?,3.5µM*,-3%
Cc1ccc(NS(=O)(=O)c2ccc3[nH]c4c(c3c2)CCCC4)cc1N(C)C,/,/,22µM*[quencher],-7%,13%
CC1=C(C)Cc2c(OC(=O)c3ccccc3)ccc(OC(=O)c3ccccc3)c2C1,5,10%,-19%,-14%,-7%
c1ccc2oc(-c3csc(N4CCOCC4)n3)cc2c1,1,56µM*,-30%,?,2%
COc1ccc(C2=Nn3c(nnc3-c3cc(OC)ccc3OC)SC2)c(OC)c1,1,-21%,/,/,/
Cc1nnc(Sc2cc(NCCO)c([N+](=O)[O-])c3nonc23)s1,-22,6.3µM*,?,7.9µM*,?
O=C(Nc1nnc(-c2ccc(F)cc2)s1)c1ccco1,0,-1%,/,/,/
CCn1c(SC)nc2c([nH]c3ccccc32)c1=O,/,/,-17%,-11%,-8%
O=C(Cc1c(Cl)cccc1Cl)Nc1cccc(S(=O)(=O)N2CCOCC2)c1,1,19%,-16%,2%,-7%
CCCOc1ccc(/C=C/C(=O)Nc2sc(C)c(C)c2C(=O)OCC)cc1OC,/,/,-20%,28µM*,?
CCN(CC)CCNC(=O)c1ccc(NC(=O)c2cn(-c3ccccc3)nc2-c2cccs2)cc1,-2,?,?,1%,10µM*
N#CC1=C(N)Oc2n[nH]c(-c3cccnc3)c2C1c1cc(F)ccc1F (stereo not drawn),2,-14%,-20%,?,-5%
